Rows were chosen to be rich in hits. Some 7.4% of all compounds tested hit in one or more screens of this group.
YB-1 expr inh – YB-1 expression inhibition | U2OS, qRT-PCR YB-1 vs CDIP delta delta Cp, 16 h; stronger effect = higher value; zero = DMSO, each unit about twofold | delta delta Cp (YB-1 minus CDIP) (test concentration not listed) | 0.37% of 30,000 active;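 active means delta delta Cp rounded down to an integer at or above 3, about 3 SD of DMSO wells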;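 further: higher means less YB-1 transcript or more CDIP transcript relative to DMSO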
PD-1 reversal – reversal of PD-1 mediated T-cell inhibition; primary human CD4 T cells, PD-L1 beads, CellTiter-Glo 96 h; activation, % (no concentration beside the values); 29,000 tested, under 10 active; call rule not given here;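 further: 0% = median vehicle wells and 100% = positive control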
Hedgehog inh – Sonic Hedgehog pathway inhibition. Shh-LIGHT2 Gli-luciferase reporter, 30 h. inhibition, % (test concentration not listed). 2.1% of 22,000 active. AID 2313;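 active means mean inhibition across valid replicates above about 65%, limit read from the data; inconclusive means mean under the limit, yet half or more replicates past it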;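 further: pathway switched on by Shh-conditioned medium diluted 1 in 25 in low serum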
NOMO-1 viab – STK33 inhibitor candidate reducing NOMO-1 cell viability; 7.5% of 37,000 active; inhibition, % (no concentration beside the values); NOMO-1 AML viability, CellTiter-Glo luminescence, 72 h; in the data active means inhibition above about 80%; inconclusive means no clear call, values can overlap the other calls
MITF inhib – blocks MITF activity | TRPM1 promoter luciferase, luminescence, 24 h | inhibition, % (no concentration beside the values) | 0.28% of 37,000 active; in the data active means inhibition above about 85%; inconclusive means no clear call, values can overlap the other calls; inactive means below about 68%;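 further: human melanocyte line stably carrying TRPM1 promoter luciferase reporter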
The depositor's hits bear a star; ! = not confirmed by another sample.

What do the screens show for `C[C@H]1CN([C@@H](C)CO)C(=O)c2cccc(NC(=O)Nc3ccc(F)cc3)c2O[C@@H]1CN(C)Cc1ccc2c(c1)OCO2`?
YB-1 expr inh: -0.11; PD-1 reversal: -2; Hedgehog inh: -17; NOMO-1 viab: 72; MITF inhib: -16

How did Nc1ncnc2c1cnn2-c1ccccc1 do in these assays?
YB-1 expr inh: 3.9*; PD-1 reversal: -1; Hedgehog inh: -14; NOMO-1 viab: 2; MITF inhib: -8

What do the screens show for `COc1ccc(NC(=O)Nc2ccc3c(c2)CC(=O)N([C@H](C)CO)C[C@@H](C)[C@H](CN(C)S(=O)(=O)c2ccccc2)O3)cc1`?
YB-1 expr inh: -0.044; PD-1 reversal: 1; Hedgehog inh: -6; NOMO-1 viab: 12; MITF inhib: 0

Results for O=C(CCc1ccc(O)cc1)CC(O)CCc1ccc(O)c(O)c1 (centres undefined) ?
YB-1 expr inh: -0.18; PD-1 reversal: 1; Hedgehog inh: -6; NOMO-1 viab: 85*; MITF inhib: 11

What do the screens show for `C[C@H](CO)N1C[C@H](C)[C@H](CN(C)Cc2ccncc2)Oc2c(NC(=O)c3cnccn3)cccc2C1=O`?
YB-1 expr inh: -0.2; Hedgehog inh: -4; NOMO-1 viab: -3; MITF inhib: -5

How did COC(=O)c1cc(NC(=O)CSC2=NCCS2)cc(C(=O)OC)c1 do in these assays?
NOMO-1 viab: 93*; MITF inhib: -18

How did C[C@@H]1CCCCO[C@@H](CN(C)Cc2ccc(Cl)c(Cl)c2)[C@@H](C)CN([C@H](C)CO)C(=O)c2cc(NC(=O)Nc3ccc(F)cc3)ccc2O1 do in these assays?
YB-1 expr inh: 0.025; PD-1 reversal: -2; Hedgehog inh: 5; NOMO-1 viab: 134*; MITF inhib: 17

How did COc1cc(O)c(C(=O)/C=C/c2ccccc2)c(OC)c1 do in these assays?
YB-1 expr inh: 0.14; Hedgehog inh: 21; NOMO-1 viab: 93*; MITF inhib: -18

How did CC/C(=C(\c1ccccc1)c1ccc(OCCN(C)C)cc1)c1ccccc1 do in these assays?
YB-1 expr inh: -0.084; PD-1 reversal: 1; Hedgehog inh: 59; NOMO-1 viab: 96*!; MITF inhib: -6

Results for COc1ccc(C)cc1S(=O)(=O)N1CCC(C(=O)Nc2ccccc2Sc2ccccc2)CC1 ?
PD-1 reversal: -1; NOMO-1 viab: 46; MITF inhib: 26

What do the screens show for `CC(=O)OCC(=O)[C@@]1(O)CCC2C3C[C@H](C)C4=CC(=O)C=CC4(C)C3[C@@H](O)CC21C` (some centres undefined)?
YB-1 expr inh: -0.12; PD-1 reversal: -4; Hedgehog inh: 41; NOMO-1 viab: -14; MITF inhib: -14

Results for O=C(Nc1sc2c(c1C(=O)NCc1cccnc1)CCCC2)c1cccs1 ?
PD-1 reversal: 1; NOMO-1 viab: 1; MITF inhib: -12

How did O=c1c2ccccc2n(Cc2ccc(Cl)cc2)c(=O)n1Cc1ccc(Cl)cc1 do in these assays?
YB-1 expr inh: 0.087; PD-1 reversal: 0; NOMO-1 viab: 37; MITF inhib: -13

How did C=CCN1C(=O)[C@@]2(O[C@@H](CCn3cc(CCO)nn3)[C@H]([Si](C)(C)c3ccc(OC)cc3)[C@H]2C)c2ccccc21 do in these assays?
YB-1 expr inh: 0.099

How did O=S(=O)(NCCc1c[nH]c2ccccc12)c1ccc(Cl)c(Cl)c1 do in these assays?
YB-1 expr inh: -0.14; PD-1 reversal: -3; Hedgehog inh: -50; NOMO-1 viab: inconclusive; MITF inhib: 7

Results for Cc1cc(C2(c3cc(C)c(N)c(C)c3)CCCCC2)cc(C)c1N ?
YB-1 expr inh: -0.43; PD-1 reversal: -1; NOMO-1 viab: 122*; MITF inhib: 25

How did O=C(NCCN1CCOCC1)[C@@]1(CCS(=O)(=O)c2ccccc2)COC(c2ccc(OCCCO)cc2)=N1 do in these assays?
YB-1 expr inh: -0.17

How did Cc1cccc(NC(c2ccc([N+](=O)[O-])cc2)c2ccc3ccc(C)nc3c2O)n1 (centres undefined) do in these assays?
NOMO-1 viab: 112*; MITF inhib: 44

How did Nc1ccc2oc(-c3ccccc3)nc2c1 do in these assays?
YB-1 expr inh: -0.38; PD-1 reversal: -1; Hedgehog inh: -76; NOMO-1 viab: 37; MITF inhib: 13

How did C[C@H](CO)N1C[C@H](C)[C@@H](CN(C)Cc2ccccc2C(=O)O)OCc2cn(nn2)CCCC1=O do in these assays?
YB-1 expr inh: -0.38

How did C[C@H](CO)N1C[C@H](C)[C@H](CN(C)C(=O)NC2CCCCC2)Oc2c(NS(=O)(=O)c3cccs3)cccc2C1=O do in these assays?
YB-1 expr inh: -0.14; PD-1 reversal: -2; Hedgehog inh: 68*; NOMO-1 viab: 58; MITF inhib: 15

What do the screens show for `Cc1noc(C)c1NC(=O)N(C)C[C@H]1Oc2ccc(NC(=O)Cn3cnnn3)cc2CC(=O)N([C@H](C)CO)C[C@H]1C`?
YB-1 expr inh: 0.18; Hedgehog inh: inconclusive; NOMO-1 viab: -9; MITF inhib: -6

What do the screens show for `C[C@@H]1CN([C@@H](C)CO)C(=O)c2cc(NC(=O)Nc3ccc(C(F)(F)F)cc3)ccc2O[C@H]1CN(C)Cc1ccc(C(=O)Nc2ccccc2N)cc1`?
YB-1 expr inh: 0.43; PD-1 reversal: 0; NOMO-1 viab: 11; MITF inhib: 5

What do the screens show for `C[C@H](CO)N1C[C@H](C)[C@@H](CN(C)C(=O)Nc2ccc(F)cc2)Oc2c(NC(=O)Nc3ccc4c(c3)OCO4)cccc2C1=O`?
YB-1 expr inh: 0.41; PD-1 reversal: 0; Hedgehog inh: -14; NOMO-1 viab: 0; MITF inhib: -16

How did C[C@@H]1CN([C@@H](C)CO)C(=O)c2cccc(NC(=O)CCCCCC(=O)Nc3ccccc3N)c2O[C@H]1CN(C)Cc1ccccc1 do in these assays?
YB-1 expr inh: -0.24; PD-1 reversal: -2; NOMO-1 viab: 122*; MITF inhib: 61

How did C[C@@H]1CCCCO[C@H](CN(C)Cc2ccc(C(F)(F)F)cc2)[C@@H](C)CN([C@H](C)CO)C(=O)c2cc(NS(C)(=O)=O)ccc2O1 do in these assays?
YB-1 expr inh: -0.033; Hedgehog inh: -12; NOMO-1 viab: 15; MITF inhib: 3

How did COc1ccc(S(=O)(=O)N(CCO)c2ccccc2CN(C)C/C=C/c2ccc(Cl)cc2)cc1 do in these assays?
YB-1 expr inh: -1.7; PD-1 reversal: -12; Hedgehog inh: 47; NOMO-1 viab: 83*; MITF inhib: 51

What do the screens show for `O=c1cc(O)c2sc3nc(-c4cccnc4)c4c(c3c2[nH]1)CCCC4`?
YB-1 expr inh: -0.39; PD-1 reversal: 0; Hedgehog inh: 0; NOMO-1 viab: 106*; MITF inhib: -1

How did Cc1sc(NC(=O)Cn2nc(C(F)(F)F)cc2C)c(C(N)=O)c1C do in these assays?
YB-1 expr inh: 0.013; PD-1 reversal: -1; Hedgehog inh: 2; NOMO-1 viab: 118*; MITF inhib: -3

What do the screens show for `O=C(Nc1ccccc1)C1CCCCC1`?
YB-1 expr inh: 0.00093; PD-1 reversal: 0; NOMO-1 viab: 6; MITF inhib: -4

What do the screens show for `c1ccc(-c2ccc3c4ccccc4cc-3o2)cc1`?
YB-1 expr inh: 0.47; PD-1 reversal: 0; Hedgehog inh: -3; NOMO-1 viab: 106*; MITF inhib: 18
